The record followed here is the antibiotic and cytotoxicity screens of Wong et al. (2023).

Structures are written as SMILES. The whole screen tested about 39,000 compounds, of which about 1,500 (3.8%) were called active. The sample as a whole holds a higher share of actives than the screen did.

In the test the test system is HSkMC (human skeletal muscle cells). Briefly: cytotoxicity call (relative viability < 0.9). The following applies: 10 µM.
`C[C@@H]1CN([C@@H](C)CO)S(=O)(=O)c2ccc(C#CC3(O)CCCC3)cc2O[C@H]1CN(C)C(=O)Nc1ccccc1`: the cytotoxicity call was “inactive”.

For `C[C@@H]1CC=CC[C@@H](c2cccc(Cl)c2)NC(=O)[C@@H](Cc2ccccc2)N(C)C(=O)c2ccccc2O1`, the cytotoxicity call is “inactive”.

Consider `CCCC(=O)N1CC[C@]2(CC1)CN([C@H](CO)c1c2c2ccc(cc2n1C)OC)C(=O)CN1CCOCC1`, for which the cytotoxicity call was “inactive”.

For the molecule `C[C@@H]1CN([C@H](C)CO)C(=O)c2cc(NC(=O)Nc3ccc(F)cc3)ccc2O[C@H]1CN(C)C(=O)Nc1ccc(C(F)(F)F)cc1`, the cytotoxicity call is “inactive”.

In the case of `COc1ccc([Si](C)(C)[C@H]2[C@H](CC(=O)N3Cc4ccccc4C[C@H]3CO)O[C@@]3(C(=O)N(Cc4cccc(I)c4)c4ccccc43)[C@@H]2C)cc1`, the cytotoxicity call was “inactive”.

`C[C@H](CO)N1C[C@H](C)[C@H](CN(C)C(=O)Nc2ccc(C(F)(F)F)cc2)OCCCC[C@H](C)Oc2ccc(NC(=O)C3CCCCC3)cc2C1=O`: the cytotoxicity call is “inactive”.

With `C[C@@H]1CN([C@H](C)CO)C(=O)c2cc(NC(=O)C3CCCCC3)ccc2O[C@H]1CN(C)Cc1ccc(Cl)c(Cl)c1`, the cytotoxicity call was “inactive”.

For `NC(=O)NCC#Cc1ccc2c(c1)[C@]1(C(=O)N2)[C@H](C(=O)N2CCN(c3ncccn3)CC2)[C@H]2C(=O)O[C@H](c3ccccc3)[C@H](c3ccccc3)N2[C@@H]1c1ccc(OCCO)cc1`, the cytotoxicity call is “inactive”.

On to `Nc1ncnc(Cl)c1N`, for which the cytotoxicity call was “inactive”.

With `Nc1ccc2cc3ccc(N)cc3nc2c1.O=S(=O)(O)O`, the cytotoxicity call was “active”.

With `C[C@H]1CN([C@@H](C)CO)C(=O)c2cccc(NC(=O)Nc3ccc4c(c3)OCO4)c2O[C@H]1CN(C)S(=O)(=O)c1cn(C)cn1`, the cytotoxicity call is “inactive”.

`C[C@@H]1CCCCO[C@@H](CN(C)C(=O)Nc2ccc(C(F)(F)F)cc2)[C@@H](C)CN([C@H](C)CO)C(=O)c2cc(NC(=O)c3ccccc3)ccc2O1`: the cytotoxicity call is “inactive”.

Turning to `C[C@@H]1CCCCO[C@H](CN(C)CC2CCCCC2)[C@H](C)CN([C@H](C)CO)C(=O)c2cc(NC(=O)CCC(F)(F)F)ccc2O1`, the cytotoxicity call is “inactive”.

As for `Cc1ccc(S(=O)(=O)Nc2ccc3c(c2)CC(=O)N([C@@H](C)CO)C[C@@H](C)[C@H](CN(C)C(=O)NC(C)C)O3)cc1`, the cytotoxicity call is “inactive”.

On to `C[C@@H]1CN([C@H](C)CO)C(=O)Cc2cc(NS(=O)(=O)c3cn(C)cn3)ccc2O[C@H]1CN(C)CC1CC1`, for which the cytotoxicity call was “inactive”.

As to `C[C@@H]1CN([C@H](C)CO)C(=O)c2cccc(NC(=O)c3ccc(-c4nccs4)cc3)c2O[C@@H]1CN(C)Cc1ccc(C(F)(F)F)cc1`, the cytotoxicity call is “inactive”.

On to `Cc1ccc(S(=O)(=O)N(C)C[C@H]2Oc3ccc(NC(=O)CCCN(C)C)cc3CC(=O)N([C@H](C)CO)C[C@@H]2C)cc1`, for which the cytotoxicity call was “inactive”.

On to `CCNC(=S)N1CCOCC1`, for which the cytotoxicity call was “inactive”.

For the molecule `CCCN(C)C[C@@H]1OCCCC[C@H](C)Oc2ccc(NC(=O)Nc3ccc(C(F)(F)F)cc3)cc2C(=O)N([C@@H](C)CO)C[C@@H]1C`, the cytotoxicity call was “active”.

For `COc1ccc(NC(=O)Nc2ccc3c(c2)C(=O)N([C@H](C)CO)C[C@H](C)[C@H](CN(C)Cc2ccc(C(=O)O)cc2)OCCCC[C@H](C)O3)cc1`, the cytotoxicity call is “inactive”.

Turning to `COc1cc(C(=O)NC2CCN(C)CC2)ccc1Nc1ncc2c(n1)N(C1CCC(O)CC1)CCC(=O)N2C` (stereo unspecified), the cytotoxicity call was “inactive”.

In the case of `Clc1ccc(COC(Cn2ccnc2)c2ccc(Cl)cc2Cl)c(Cl)c1.O=[N+]([O-])O` (stereo unspecified), the cytotoxicity call was “inactive”.

Take `C[C@H]1CCCCO[C@@H](CN(C)Cc2ccc3c(c2)OCO3)[C@@H](C)CN([C@@H](C)CO)C(=O)c2cc(NC(=O)Nc3cccc4ccccc34)ccc2O1`: the cytotoxicity call was “active”.

As for `C=CC(C)(C)c1[nH]c2ccccc2c1C1=C(O)C(=O)C(c2c[nH]c3c(CC=C(C)C)cccc23)=C(O)C1=O`, the cytotoxicity call is “active”.

As to `Cc1ccc(S(=O)(=O)Nc2ccc3c(c2)CC(=O)N([C@H](C)CO)C[C@@H](C)[C@H](CN(C)Cc2ccc(Cl)c(Cl)c2)O3)cc1`, the cytotoxicity call was “inactive”.

As to `C[C@@H]1CN([C@@H](C)CO)C(=O)c2ccccc2-c2ccccc2CO[C@@H]1CN(C)Cc1ccc(Cl)c(Cl)c1`, the cytotoxicity call is “inactive”.

Turning to `CCCCN(CCCC)CCCOC(=O)c1ccc(N)cc1.O=S(=O)(O)O`, the cytotoxicity call is “inactive”.

In the case of `O=C1c2ccccc2C(=O)c2c(NCCNCCO)ccc(NCCNCCO)c21`, the cytotoxicity call is “active”.

`COc1ccc([Si](C)(C)[C@@H]2[C@@H](CC(=O)N3Cc4ccccc4C[C@H]3CO)O[C@]3(C(=O)N(C)c4c(Br)cc(C)cc43)[C@H]2C)cc1`: the cytotoxicity call was “active”.

As for `C[C@@H]1CCCCO[C@@H](CN(C)C(=O)CCC(F)(F)F)[C@H](C)CN([C@@H](C)CO)C(=O)c2cc(NS(=O)(=O)c3ccccc3)ccc2O1`, the cytotoxicity call was “inactive”.

As for `C[C@@H]1CN([C@@H](C)CO)C(=O)c2cc(C#Cc3ccccn3)cnc2O[C@H]1CN(C)C(=O)CCN1CCCCC1`, the cytotoxicity call is “inactive”.

With `COc1ccc(S(=O)(=O)Nc2ccccc2CN(C)C/C=C/c2ccc(Cl)cc2)cc1.O=P(=O)OO`, the cytotoxicity call is “inactive”.

As for `C[C@@H]1CN([C@H](C)CO)C(=O)c2cc(-c3cccc(C#N)c3)cnc2O[C@H]1CN(C)C(=O)c1cnccn1`, the cytotoxicity call is “inactive”.

For `C[C@@H]1O[C@@H](O[C@H]2[C@H](O)[C@@H](O)[C@H](OC[C@H]3O[C@@H](OC(=O)[C@]45CCC(C)(C)C[C@@H]4C4=CC[C@H]6[C@@]7(C)CC[C@H](O[C@H]8OC[C@H](O)[C@H](O)[C@H]8O[C@H]8O[C@@H](C)[C@H](O)[C@@H](O)[C@H]8O)[C@@](C)(CO)[C@@H]7CC[C@@]6(C)[C@]4(C)CC5)[C@H](O)[C@@H](O)[C@@H]3O)O[C@@H]2CO)[C@H](O)[C@H](O)[C@H]1O`, the cytotoxicity call was “inactive”.

Consider `C[C@H](CO)N1C[C@H](C)[C@H](CN(C)Cc2ccc(Cl)c(Cl)c2)Oc2ccc(NS(=O)(=O)c3ccccc3)cc2C1=O`, for which the cytotoxicity call was “inactive”.

In the case of `Cn1cnc(-c2cc3nccc(Oc4ccc(NC(=S)NC(=O)Cc5ccccc5)cc4F)c3s2)c1`, the cytotoxicity call is “inactive”.

Regarding `C[C@@H]1CN([C@@H](C)CO)C(=O)c2cccc(NS(=O)(=O)c3ccc(F)cc3)c2O[C@@H]1CN(C)C(=O)Nc1ccc(C(F)(F)F)cc1`, the cytotoxicity call is “inactive”.

On to `Cc1ccc(S(=O)(=O)N(C)C[C@@H]2OCCCC[C@H](C)Oc3ccc(NS(=O)(=O)c4ccc(Cl)cc4)cc3C(=O)N([C@@H](C)CO)C[C@H]2C)cc1`, for which the cytotoxicity call was “inactive”.

On to `Cc1ccc(S(=O)(=O)N(C)C[C@H]2OCCCC[C@@H](C)Oc3ccc(NC(=O)Nc4ccc(F)cc4)cc3C(=O)N([C@@H](C)CO)C[C@@H]2C)cc1`, for which the cytotoxicity call was “active”.

As for `COc1ccc(S(=O)(=O)Nc2ccc3c(c2)C(=O)N([C@@H](C)CO)C[C@H](C)[C@H](CN(C)Cc2ccc(Cl)c(Cl)c2)OCCCC[C@@H](C)O3)cc1`, the cytotoxicity call is “active”.

Take `C=CCOC(=O)[C@H]1[C@@H]2C(=O)O[C@@H](c3ccccc3)[C@@H](c3ccccc3)N2[C@@H](c2ccc(OCCOC(=O)NCCCCCC(=O)NO)cc2)[C@@]12C(=O)Nc1ccccc12`: the cytotoxicity call is “inactive”.

Turning to `O=C1O[C@H](c2ccccc2)[C@H](c2ccccc2)N2[C@H]1[C@@H](C(=O)O)[C@]1(C(=O)Nc3ccc(C#CC4=CCCCC4)cc31)[C@H]2c1ccccc1OCCO`, the cytotoxicity call was “inactive”.

Turning to `CCNC(=O)c1cc2c(c(-c3cccc(-c4cccc(F)c4)c3)n1)[C@H](CCO)N([S@@](=O)C(C)(C)C)C2`, the cytotoxicity call was “inactive”.

Turning to `C[C@H](CO)N1C[C@H](C)[C@@H](CN(C)Cc2ccc(Oc3ccccc3)cc2)Oc2c(NC(=O)Nc3ccc(C(F)(F)F)cc3)cccc2C1=O`, the cytotoxicity call was “active”.

For the molecule `Cc1ccc(S(=O)(=O)Nc2cccc3c2O[C@@H](CN(C)S(=O)(=O)c2cccs2)[C@H](C)CN([C@@H](C)CO)C3=O)cc1`, the cytotoxicity call was “inactive”.

`CNC1C(O)C(NC)C2OC3(O)C(=O)CC(C)OC3OC2C1O.Cl.Cl` (stereo unspecified): the cytotoxicity call was “inactive”.

Regarding `C[C@H](CO)N1C[C@H](C)[C@H](CN(C)Cc2ccc(C(F)(F)F)cc2)Oc2ccc(NS(C)(=O)=O)cc2CC1=O`, the cytotoxicity call was “inactive”.

`C[C@H]1CN([C@@H](C)CO)C(=O)c2cccc(NC(=O)Nc3ccccc3)c2O[C@H]1CN(C)Cc1ccc(-c2ccccc2)cc1`: the cytotoxicity call is “inactive”.

As for `C[C@H](NC(=O)C[C@H]1C[C@H]2c3cc(NC(=O)Nc4ccc(C(F)(F)F)cc4)ccc3O[C@H]2[C@H](CO)O1)c1ccccc1`, the cytotoxicity call was “inactive”.

Regarding `C[C@@H]1CN([C@H](C)CO)C(=O)c2cccc(NC(=O)Nc3ccc4c(c3)OCO4)c2O[C@H]1CN(C)Cc1ccc(Oc2ccccc2)cc1`, the cytotoxicity call is “active”.

As to `C[C@H](CO)N1C[C@H](C)[C@H](CN(C)Cc2ccc3c(c2)OCO3)Oc2ccc(NC(=O)Nc3ccc(C(F)(F)F)cc3)cc2CC1=O`, the cytotoxicity call is “inactive”.

For `Cc1noc(C)c1S(=O)(=O)Nc1ccc2c(c1)CC(=O)N([C@@H](C)CO)C[C@@H](C)[C@H](CN(C)C(=O)Nc1ccc3c(c1)OCO3)O2`, the cytotoxicity call is “inactive”.

Regarding `CC(C)NC(=O)Nc1ccc2c(c1)C(=O)N([C@@H](C)CO)C[C@H](C)[C@@H](CN(C)S(=O)(=O)c1ccccc1)O2`, the cytotoxicity call is “inactive”.

As to `O=C1NCc2ccccc21`, the cytotoxicity call was “inactive”.

As to `C[C@@H]1CN([C@H](C)CO)C(=O)c2cc(NC(=O)Nc3cccc4ccccc34)ccc2O[C@@H](C)CCCCO[C@H]1CN(C)Cc1ccc2c(c1)OCO2`, the cytotoxicity call is “inactive”.

For the molecule `C=CCC1C=C(C)CC(C)CC(OC)C2OC(O)(C(=O)C(=O)N3CCCCC3C(=O)OC(C(C)=CC3CCC(O)C(OC)C3)C(C)C(O)CC1=O)C(C)CC2OC` (stereo unspecified), the cytotoxicity call is “inactive”.
